# Results published in ChEMBL document CHEMBL1961873, “Compounds: GSK PKIS; Assays: Nanosyn kinase panel” (2012).
# Assays:
# [1] = molecular target: Sphingosine kinase 1 (Homo sapiens) (UniProt Q9NYA1); details: at 1 µM;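 further: mean SPHK1 inhibition value reported from the GSK PKIS kinase panel screen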
# [2] = molecular target: T1, Sphingosine kinase 2 (Homo sapiens) (UniProt Q9NRA0); details: at 0.1 µM
# T1 sequence (whole entry): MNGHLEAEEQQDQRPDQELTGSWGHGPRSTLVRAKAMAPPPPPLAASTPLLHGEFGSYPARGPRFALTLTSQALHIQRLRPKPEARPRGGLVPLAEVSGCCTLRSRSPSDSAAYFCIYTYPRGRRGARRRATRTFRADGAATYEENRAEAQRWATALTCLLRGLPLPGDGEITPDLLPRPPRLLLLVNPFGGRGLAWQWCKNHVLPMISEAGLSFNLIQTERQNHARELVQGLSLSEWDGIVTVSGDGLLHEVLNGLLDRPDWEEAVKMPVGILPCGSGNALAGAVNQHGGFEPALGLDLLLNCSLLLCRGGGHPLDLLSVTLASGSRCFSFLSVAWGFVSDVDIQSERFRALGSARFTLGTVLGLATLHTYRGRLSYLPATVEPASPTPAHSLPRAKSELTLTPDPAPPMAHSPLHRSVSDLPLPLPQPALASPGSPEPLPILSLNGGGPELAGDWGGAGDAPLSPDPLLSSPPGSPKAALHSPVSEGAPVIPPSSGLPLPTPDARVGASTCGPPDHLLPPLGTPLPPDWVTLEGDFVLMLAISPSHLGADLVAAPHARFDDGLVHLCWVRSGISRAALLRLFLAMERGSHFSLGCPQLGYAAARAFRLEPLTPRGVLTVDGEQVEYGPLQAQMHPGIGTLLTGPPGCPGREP
# [3] = molecular target: T1, Sphingosine kinase 2 (Homo sapiens); details: at 1 µM
# [4] = molecular target: Casein kinase II subunit alpha (Homo sapiens) (UniProt P68400); details: at 0.1 µM
# Sequence of Casein kinase II subunit alpha (Homo sapiens) (P68400 whole entry, looked up): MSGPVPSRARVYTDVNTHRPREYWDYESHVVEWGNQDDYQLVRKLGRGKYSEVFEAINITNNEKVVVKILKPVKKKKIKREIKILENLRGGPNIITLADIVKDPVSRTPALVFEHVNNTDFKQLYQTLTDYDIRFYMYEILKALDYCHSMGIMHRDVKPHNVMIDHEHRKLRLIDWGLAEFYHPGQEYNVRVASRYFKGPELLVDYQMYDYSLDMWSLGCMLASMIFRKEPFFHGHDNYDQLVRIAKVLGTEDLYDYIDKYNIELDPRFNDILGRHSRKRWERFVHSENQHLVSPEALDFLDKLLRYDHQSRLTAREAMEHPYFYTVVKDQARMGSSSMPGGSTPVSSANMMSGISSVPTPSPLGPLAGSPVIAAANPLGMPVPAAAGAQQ
# [5] = molecular target: Casein kinase II subunit alpha (Homo sapiens) (UniProt P68400); details: at 1 µM
# [6] = molecular target: T2, Inhibitor of nuclear factor kappa-B kinase subunit alpha (Homo sapiens) (UniProt O15111); details: at 0.1 µM
# T2 sequence (whole entry): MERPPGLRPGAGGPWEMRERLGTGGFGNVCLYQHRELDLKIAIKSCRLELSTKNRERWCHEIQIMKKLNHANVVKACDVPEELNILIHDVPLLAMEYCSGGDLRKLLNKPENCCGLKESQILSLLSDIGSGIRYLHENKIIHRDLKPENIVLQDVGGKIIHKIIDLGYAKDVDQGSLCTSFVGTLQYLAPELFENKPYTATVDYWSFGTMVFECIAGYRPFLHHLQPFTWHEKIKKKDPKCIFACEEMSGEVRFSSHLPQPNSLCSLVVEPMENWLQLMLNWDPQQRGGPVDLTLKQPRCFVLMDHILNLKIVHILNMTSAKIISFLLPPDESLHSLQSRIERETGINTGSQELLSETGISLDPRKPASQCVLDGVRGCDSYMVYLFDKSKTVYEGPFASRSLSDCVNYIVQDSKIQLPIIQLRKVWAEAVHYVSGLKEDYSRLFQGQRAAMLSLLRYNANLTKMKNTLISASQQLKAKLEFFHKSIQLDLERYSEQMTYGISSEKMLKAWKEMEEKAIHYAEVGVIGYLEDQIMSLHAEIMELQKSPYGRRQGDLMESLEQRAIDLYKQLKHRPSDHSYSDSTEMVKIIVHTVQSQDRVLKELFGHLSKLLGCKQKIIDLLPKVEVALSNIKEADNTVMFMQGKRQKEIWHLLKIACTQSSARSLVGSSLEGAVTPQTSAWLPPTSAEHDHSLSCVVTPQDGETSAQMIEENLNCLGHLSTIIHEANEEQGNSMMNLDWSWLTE
# [7] = molecular target: T2, Inhibitor of nuclear factor kappa-B kinase subunit alpha (Homo sapiens); details: at 1 µM
# [8] = molecular target: T3, Inhibitor of nuclear factor kappa-B kinase subunit beta (Homo sapiens) (UniProt O14920); details: at 0.1 µM
# T3 sequence (whole entry): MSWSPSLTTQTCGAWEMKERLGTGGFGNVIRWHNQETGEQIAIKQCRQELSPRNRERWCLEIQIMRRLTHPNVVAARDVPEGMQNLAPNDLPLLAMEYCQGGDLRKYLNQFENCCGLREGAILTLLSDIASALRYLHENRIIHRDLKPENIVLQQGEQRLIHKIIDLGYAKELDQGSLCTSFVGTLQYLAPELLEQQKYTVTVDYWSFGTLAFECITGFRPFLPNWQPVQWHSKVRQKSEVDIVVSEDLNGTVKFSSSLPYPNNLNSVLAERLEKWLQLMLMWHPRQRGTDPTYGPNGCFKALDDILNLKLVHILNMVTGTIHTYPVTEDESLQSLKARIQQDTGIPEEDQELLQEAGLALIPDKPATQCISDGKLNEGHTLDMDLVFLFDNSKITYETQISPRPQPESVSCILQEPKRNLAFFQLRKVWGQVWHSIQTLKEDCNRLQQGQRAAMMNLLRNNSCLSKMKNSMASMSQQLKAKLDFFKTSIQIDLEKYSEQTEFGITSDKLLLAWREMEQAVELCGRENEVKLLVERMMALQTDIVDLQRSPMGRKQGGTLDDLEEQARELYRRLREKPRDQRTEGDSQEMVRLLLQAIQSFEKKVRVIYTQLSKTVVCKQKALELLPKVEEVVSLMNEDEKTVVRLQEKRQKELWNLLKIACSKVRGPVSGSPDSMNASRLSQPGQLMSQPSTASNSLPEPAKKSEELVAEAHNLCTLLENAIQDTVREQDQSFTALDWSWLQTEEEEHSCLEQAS
# [9] = molecular target: T3, Inhibitor of nuclear factor kappa-B kinase subunit beta (Homo sapiens); details: at 1 µM
# [10] = molecular target: T4, Inhibitor of nuclear factor kappa-B kinase subunit epsilon (Homo sapiens) (UniProt Q14164); details: at 0.1 µM
# T4 sequence (whole entry): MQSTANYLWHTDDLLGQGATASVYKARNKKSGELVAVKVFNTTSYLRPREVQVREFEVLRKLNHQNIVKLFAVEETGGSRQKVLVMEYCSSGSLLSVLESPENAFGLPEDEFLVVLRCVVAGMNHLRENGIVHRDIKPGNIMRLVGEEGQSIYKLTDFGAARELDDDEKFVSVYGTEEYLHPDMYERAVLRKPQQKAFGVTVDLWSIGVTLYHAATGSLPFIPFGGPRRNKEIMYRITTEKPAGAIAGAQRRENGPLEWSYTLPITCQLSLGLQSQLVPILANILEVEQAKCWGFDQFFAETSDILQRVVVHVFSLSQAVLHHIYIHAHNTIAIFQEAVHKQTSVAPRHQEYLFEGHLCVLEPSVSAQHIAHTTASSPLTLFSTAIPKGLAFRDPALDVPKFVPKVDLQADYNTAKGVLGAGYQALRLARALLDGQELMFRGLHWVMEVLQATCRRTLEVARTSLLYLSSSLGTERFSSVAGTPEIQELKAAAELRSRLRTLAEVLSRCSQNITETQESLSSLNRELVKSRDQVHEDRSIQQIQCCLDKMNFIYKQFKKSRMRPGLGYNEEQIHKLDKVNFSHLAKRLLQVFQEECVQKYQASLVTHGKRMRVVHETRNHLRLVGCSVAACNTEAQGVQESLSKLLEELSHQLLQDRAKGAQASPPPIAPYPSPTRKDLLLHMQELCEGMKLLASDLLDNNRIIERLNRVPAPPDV
# [11] = molecular target: T4, Inhibitor of nuclear factor kappa-B kinase subunit epsilon (Homo sapiens); details: at 1 µM
# [12] = molecular target: T5, Serine/threonine-protein kinase Nek1 (Homo sapiens) (UniProt Q96PY6); details: at 0.1 µM
# T5 sequence (whole entry): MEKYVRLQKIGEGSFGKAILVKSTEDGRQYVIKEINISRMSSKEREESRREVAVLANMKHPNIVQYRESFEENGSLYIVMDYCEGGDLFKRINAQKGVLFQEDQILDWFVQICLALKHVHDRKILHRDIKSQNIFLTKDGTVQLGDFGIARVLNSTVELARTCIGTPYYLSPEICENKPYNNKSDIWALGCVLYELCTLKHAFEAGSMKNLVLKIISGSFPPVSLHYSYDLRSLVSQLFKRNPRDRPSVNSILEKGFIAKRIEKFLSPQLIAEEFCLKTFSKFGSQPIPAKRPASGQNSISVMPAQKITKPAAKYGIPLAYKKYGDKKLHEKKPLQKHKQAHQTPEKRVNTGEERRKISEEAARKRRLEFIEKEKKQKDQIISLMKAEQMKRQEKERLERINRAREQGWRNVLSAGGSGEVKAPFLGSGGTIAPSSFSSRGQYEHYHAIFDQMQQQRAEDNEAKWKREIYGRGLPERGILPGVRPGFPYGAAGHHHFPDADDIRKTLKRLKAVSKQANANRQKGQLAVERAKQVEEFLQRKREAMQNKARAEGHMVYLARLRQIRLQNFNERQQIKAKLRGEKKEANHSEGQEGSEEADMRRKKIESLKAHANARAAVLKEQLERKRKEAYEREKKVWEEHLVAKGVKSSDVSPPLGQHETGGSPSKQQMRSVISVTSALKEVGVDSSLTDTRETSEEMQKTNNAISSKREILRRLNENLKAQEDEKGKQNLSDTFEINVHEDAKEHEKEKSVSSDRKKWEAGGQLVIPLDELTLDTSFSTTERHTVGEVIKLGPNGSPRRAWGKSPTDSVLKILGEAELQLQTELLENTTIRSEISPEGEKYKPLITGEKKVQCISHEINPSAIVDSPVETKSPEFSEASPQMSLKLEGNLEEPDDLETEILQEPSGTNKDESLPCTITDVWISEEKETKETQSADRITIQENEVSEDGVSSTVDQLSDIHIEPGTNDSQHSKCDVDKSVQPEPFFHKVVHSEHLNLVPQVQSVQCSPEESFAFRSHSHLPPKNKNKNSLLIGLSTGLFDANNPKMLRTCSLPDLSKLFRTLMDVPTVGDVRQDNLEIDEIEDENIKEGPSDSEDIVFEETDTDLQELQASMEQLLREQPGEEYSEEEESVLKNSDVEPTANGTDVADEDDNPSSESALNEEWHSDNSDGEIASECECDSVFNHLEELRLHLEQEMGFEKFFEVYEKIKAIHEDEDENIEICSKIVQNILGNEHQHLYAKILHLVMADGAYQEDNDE
# [13] = molecular target: T5, Serine/threonine-protein kinase Nek1 (Homo sapiens); details: at 1 µM
# [14] = molecular target: T6, Serine/threonine-protein kinase Nek2 (Homo sapiens) (UniProt P51955); details: at 0.1 µM
# T6 sequence (whole entry): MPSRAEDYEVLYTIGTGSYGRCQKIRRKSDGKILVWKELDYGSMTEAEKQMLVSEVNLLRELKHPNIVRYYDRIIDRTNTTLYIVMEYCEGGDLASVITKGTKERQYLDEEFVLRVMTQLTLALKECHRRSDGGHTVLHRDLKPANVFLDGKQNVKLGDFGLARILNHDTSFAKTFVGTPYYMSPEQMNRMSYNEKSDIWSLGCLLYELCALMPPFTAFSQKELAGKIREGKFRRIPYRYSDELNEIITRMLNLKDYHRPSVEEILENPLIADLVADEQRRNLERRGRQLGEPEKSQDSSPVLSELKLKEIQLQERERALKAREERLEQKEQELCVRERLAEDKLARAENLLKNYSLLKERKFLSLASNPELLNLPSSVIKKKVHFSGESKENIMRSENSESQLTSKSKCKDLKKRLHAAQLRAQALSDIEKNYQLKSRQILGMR
# [15] = molecular target: T6, Serine/threonine-protein kinase Nek2 (Homo sapiens); details: at 1 µM
# [16] = molecular target: Serine/threonine-protein kinase Nek6 (Homo sapiens) (UniProt Q9HC98); details: at 0.1 µM
# Sequence of Serine/threonine-protein kinase Nek6 (Homo sapiens) (Q9HC98 whole entry): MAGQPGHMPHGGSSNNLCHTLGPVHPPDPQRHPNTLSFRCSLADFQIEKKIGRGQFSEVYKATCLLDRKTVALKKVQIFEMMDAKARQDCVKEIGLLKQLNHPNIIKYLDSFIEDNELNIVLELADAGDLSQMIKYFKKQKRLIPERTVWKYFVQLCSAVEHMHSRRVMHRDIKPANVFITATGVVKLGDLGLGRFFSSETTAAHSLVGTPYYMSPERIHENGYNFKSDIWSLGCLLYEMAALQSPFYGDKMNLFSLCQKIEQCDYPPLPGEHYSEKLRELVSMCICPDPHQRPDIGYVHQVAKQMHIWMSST
# [17] = molecular target: Serine/threonine-protein kinase Nek6 (Homo sapiens) (UniProt Q9HC98); details: at 1 µM
# [18] = molecular target: Serine/threonine-protein kinase Nek7 (Homo sapiens) (UniProt Q8TDX7); details: at 0.1 µM
# Sequence of Serine/threonine-protein kinase Nek7 (Homo sapiens) (Q8TDX7 whole entry, looked up): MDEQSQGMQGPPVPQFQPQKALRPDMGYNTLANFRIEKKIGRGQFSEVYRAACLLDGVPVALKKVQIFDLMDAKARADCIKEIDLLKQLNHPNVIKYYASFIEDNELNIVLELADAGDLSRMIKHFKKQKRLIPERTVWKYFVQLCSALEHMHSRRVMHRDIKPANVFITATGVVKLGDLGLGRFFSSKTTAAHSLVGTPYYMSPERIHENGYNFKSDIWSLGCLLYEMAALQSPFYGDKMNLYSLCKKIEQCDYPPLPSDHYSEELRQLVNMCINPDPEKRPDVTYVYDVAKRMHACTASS
# [19] = molecular target: Serine/threonine-protein kinase Nek7 (Homo sapiens) (UniProt Q8TDX7); details: at 1 µM
# [20] = molecular target: T7, Serine/threonine-protein kinase Nek9 (Homo sapiens) (UniProt Q8TD19); details: at 0.1 µM;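 further: reported value is the mean percent inhibition of NEK9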
# T7 sequence (whole entry): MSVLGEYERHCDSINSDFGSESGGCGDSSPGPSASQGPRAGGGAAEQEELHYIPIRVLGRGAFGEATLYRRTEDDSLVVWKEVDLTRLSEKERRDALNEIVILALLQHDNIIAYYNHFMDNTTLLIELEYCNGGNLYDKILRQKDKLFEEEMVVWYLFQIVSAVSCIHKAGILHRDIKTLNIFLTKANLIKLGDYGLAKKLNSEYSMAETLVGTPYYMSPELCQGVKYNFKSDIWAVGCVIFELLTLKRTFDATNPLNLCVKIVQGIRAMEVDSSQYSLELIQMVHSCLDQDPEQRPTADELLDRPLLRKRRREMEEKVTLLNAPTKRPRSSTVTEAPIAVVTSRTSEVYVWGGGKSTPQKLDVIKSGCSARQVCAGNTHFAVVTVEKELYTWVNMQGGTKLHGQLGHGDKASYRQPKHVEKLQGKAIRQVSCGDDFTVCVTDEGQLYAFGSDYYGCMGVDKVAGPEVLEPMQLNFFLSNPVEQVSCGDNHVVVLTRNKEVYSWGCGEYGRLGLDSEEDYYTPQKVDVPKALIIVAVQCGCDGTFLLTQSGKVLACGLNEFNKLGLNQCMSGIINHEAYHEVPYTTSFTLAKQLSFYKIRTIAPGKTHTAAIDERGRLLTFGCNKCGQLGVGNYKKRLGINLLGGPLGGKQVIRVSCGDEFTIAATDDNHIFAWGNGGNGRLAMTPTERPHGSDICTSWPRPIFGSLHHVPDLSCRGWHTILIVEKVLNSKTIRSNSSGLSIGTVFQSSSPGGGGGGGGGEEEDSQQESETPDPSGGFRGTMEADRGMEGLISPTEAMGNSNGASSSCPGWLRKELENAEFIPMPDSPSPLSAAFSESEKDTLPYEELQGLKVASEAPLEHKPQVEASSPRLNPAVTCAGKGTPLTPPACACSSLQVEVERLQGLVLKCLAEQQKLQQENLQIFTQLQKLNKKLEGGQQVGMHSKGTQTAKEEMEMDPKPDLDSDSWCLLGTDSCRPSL
# Sequence of Sphingosine kinase 1 (Homo sapiens) (Q9NYA1 whole entry): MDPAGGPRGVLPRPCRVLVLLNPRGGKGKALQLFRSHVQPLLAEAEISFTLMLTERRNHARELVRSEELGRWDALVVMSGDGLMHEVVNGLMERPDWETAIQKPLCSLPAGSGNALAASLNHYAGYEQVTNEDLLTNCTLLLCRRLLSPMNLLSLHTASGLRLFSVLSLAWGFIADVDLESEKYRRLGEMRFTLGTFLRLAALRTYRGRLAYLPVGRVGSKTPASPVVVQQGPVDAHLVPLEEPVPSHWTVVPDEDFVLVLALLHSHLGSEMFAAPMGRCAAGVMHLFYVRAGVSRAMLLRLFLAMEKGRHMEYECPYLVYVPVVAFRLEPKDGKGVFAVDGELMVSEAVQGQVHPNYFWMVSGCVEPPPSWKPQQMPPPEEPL
structure (smiles),measurement,setting,value
COc1cc(C=NNc2ncnc3c2cnn3-c2ccccc2)ccc1O,inhibition,[1],-3.84%
same,inhibition,[2],-0.52%
same,inhibition,[3],-2.55%
same,inhibition,[4],9.38%
same,inhibition,[5],41.6%
same,inhibition,[6],10.6%
same,inhibition,[7],-1.27%
same,inhibition,[8],3.33%
same,inhibition,[9],-0.52%
same,inhibition,[10],3.38%
same,inhibition,[11],8.67%
same,inhibition,[12],3.59%
same,inhibition,[13],15.8%
same,inhibition,[14],2.6%
same,inhibition,[15],3.58%
same,inhibition,[16],1.23%
same,inhibition,[17],-0.37%
same,inhibition,[18],3.01%
same,inhibition,[19],5.26%
same,inhibition,[20],3.36%
